Screening results (PubChem)
AGP1-GFP MLPCN: alters AGP1-GFP fluorescence in TOR pathway yeast screen; S. cerevisiae AGP1-GFP multiplex flow cytometry, 3 h; GFP as percent of DMSO wells; GFP response vs DMSO, % at 10 µM; hit rate 0.02% among 320,000;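 active = GFP response relative to DMSO above a set limit, near screen average plus 3 SD, cut at about 150% in these data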;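 note: median GFP channel fluorescence of the gated AGP1 strain per well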
RPL19A TOR yeast: alters RPL19A-GFP fluorescence in TOR pathway yeast screen; S. cerevisiae RPL19A-GFP strain, flow cytometry, 3 h; active compounds read low; percent response vs DMSO, % at 10 µM; hit rate 0.3% among 330,000;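 active = percent response vs DMSO below 50%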;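 note: median channel GFP fluorescence of the barcoded RPL19A-GFP strain; ratio of sample median GFP to plate DMSO average so 100% = DMSO; lower means less RPL19A-GFP as with rapamycin TOR inhibition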
VLA-4 inh: inhibition in a human VLA-4 binding assay. AID 2557. inhibition, % (about 7 µM as worked out from the volumes in the protocol). P13612. VLA-4 expressing cells, ligand binding flow cytometry. hit rate 0.2% among 330,000; in the data active = inhibition above about 50%
Target sequence (P13612 whole entry, looked up): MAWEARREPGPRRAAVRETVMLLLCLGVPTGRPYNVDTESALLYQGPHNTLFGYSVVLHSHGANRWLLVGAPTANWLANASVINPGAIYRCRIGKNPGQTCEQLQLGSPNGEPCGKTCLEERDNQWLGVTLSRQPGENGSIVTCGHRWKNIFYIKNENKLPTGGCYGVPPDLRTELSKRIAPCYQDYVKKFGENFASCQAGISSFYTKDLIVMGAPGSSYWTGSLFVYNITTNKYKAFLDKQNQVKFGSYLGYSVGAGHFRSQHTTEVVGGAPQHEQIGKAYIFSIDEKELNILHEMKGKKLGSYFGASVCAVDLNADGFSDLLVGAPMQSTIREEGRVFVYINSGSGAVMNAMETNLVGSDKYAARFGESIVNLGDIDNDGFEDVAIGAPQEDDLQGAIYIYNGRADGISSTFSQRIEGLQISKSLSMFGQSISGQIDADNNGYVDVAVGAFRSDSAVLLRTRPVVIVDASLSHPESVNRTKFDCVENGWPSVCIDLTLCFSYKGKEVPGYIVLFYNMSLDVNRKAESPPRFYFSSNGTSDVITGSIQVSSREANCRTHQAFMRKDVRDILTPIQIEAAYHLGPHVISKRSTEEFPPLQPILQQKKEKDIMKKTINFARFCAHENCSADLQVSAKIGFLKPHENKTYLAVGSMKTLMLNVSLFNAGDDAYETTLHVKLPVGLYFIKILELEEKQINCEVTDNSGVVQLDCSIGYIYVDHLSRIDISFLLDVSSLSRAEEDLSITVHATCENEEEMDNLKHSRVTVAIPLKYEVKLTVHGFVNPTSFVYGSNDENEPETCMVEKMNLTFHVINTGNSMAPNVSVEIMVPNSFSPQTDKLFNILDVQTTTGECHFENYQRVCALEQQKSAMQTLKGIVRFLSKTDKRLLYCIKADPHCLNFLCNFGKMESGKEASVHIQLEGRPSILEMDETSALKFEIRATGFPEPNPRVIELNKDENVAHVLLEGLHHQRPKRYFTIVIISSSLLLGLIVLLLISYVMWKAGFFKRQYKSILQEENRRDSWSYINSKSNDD
LAP4 TOR yeast: yeast TOR pathway LAP4-GFP modulation | GFP response vs DMSO, % at 10 µM | S. cerevisiae LAP4-GFP multiplex, flow cytometry GFP, 3 h; median GFP as percent of DMSO wells | AID 2023 | hit rate 0.34% among 320,000;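 active = GFP response vs DMSO above a set limit, about the screen mean plus 3 SD, cut at about 150% in these data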
MEP2-GFP yeast: yeast TOR pathway MEP2-GFP modulation; S. cerevisiae MEP2-GFP strain, flow cytometry GFP, 3 h; 100% = DMSO control level; GFP response vs DMSO, % at 10 µM; hit rate 0.51% among 330,000; AID 2016;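 active = GFP response versus DMSO above a set limit, roughly screen mean plus 3 SD, cut at about 180% in these data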;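 note: median GFP fluorescence of the barcode-gated MEP2-GFP cells per well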
CIT2 TOR yeast: yeast TOR pathway CIT2-GFP modulation. S. cerevisiae CIT2-GFP strain, flow cytometry, 3 h; 100 means same as DMSO wells. GFP response vs DMSO, % at 10 µM. hit rate 0.065% among 320,000. AID 2029;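 active = GFP response relative to DMSO above a set limit, near the screen mean plus 3 SD, cut at about 150% in these data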;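 note: ratio of well median GFP fluorescence to mean of DMSO wells on the plate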
LAP4-GFP pick2: yeast LAP4-GFP modulation, second cherry pick. shares compounds with LAP4 TOR yeast. GFP response vs DMSO, % at 10 µM. AID 2621. hit rate 20% among 590. S. cerevisiae LAP4-GFP strain, flow cytometry GFP, 3 h;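 active = GFP signal as percent of the solvent control above about 150%, meaning raised reporter expression, limit read from the data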;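 note: ratio of well median GFP fluorescence to plate DMSO mean so 100% = DMSO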
MEP2-GFP pick2: reconfirmed MEP2-GFP TOR pathway modulator in yeast; shares compounds with LAP4 TOR yeast; S. cerevisiae MEP2-GFP strain, flow cytometry GFP, 3 h; GFP response vs DMSO, % at 10 µM; hit rate 10% among 590;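 active = GFP signal above 150% of the solvent control wells, that is a rise of more than half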;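 note: median channel GFP fluorescence of all gated yeast cells per well; ratio of median GFP to plate DMSO average so 100% = DMSO level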
RPL19A-GFP pick2: yeast RPL19A-GFP TOR reporter modulation, second cherry pick; shares compounds with LAP4 TOR yeast; S. cerevisiae RPL19A-GFP strain, flow cytometry GFP, 3 h; active compounds read low; 100% means same as DMSO wells; GFP response vs DMSO, % at 10 µM; hit rate 3% among 590; AID 2623;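 active = under 65% GFP response relative to DMSO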;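 note: median GFP channel fluorescence per well over the all cells gate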
CIT2-GFP pick2: yeast CIT2-GFP TOR reporter modulation, second cherry pick | shares compounds with LAP4 TOR yeast | S. cerevisiae CIT2-GFP strain, flow cytometry GFP, 3 h; DMSO control wells read 100% | GFP response vs DMSO, % at 10 µM | hit rate 8% among 590 | AID 2624;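 active = GFP response vs DMSO above about 150%, limit read from the data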;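 note: median green fluorescence per well over all gated yeast cells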
AGP1-GFP pick2: second confirmation of modulators of TOR reporter AGP1-GFP in yeast; shares compounds with LAP4 TOR yeast; S. cerevisiae AGP1-GFP strain, flow cytometry GFP, 3 h; percent response vs DMSO, % at 10 µM; 590 tested, under 10 active; AID 2643;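 active = over 150 percent of DMSO response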;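 note: median GFP channel fluorescence over all cells without mother daughter split; sample median GFP divided by mean DMSO control so 100% equals DMSO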
s288c autofluor: counter-screen for compound autofluorescence in yeast s288c cells; shares compounds with LAP4 TOR yeast; S. cerevisiae s288c, 520 nm autofluorescence, flow cytometry, 3 h; active compounds read high; zero means same as solvent-only cells; fluorescence change (kMESF span) at 33 µM; 610 tested, under 10 active; AID 2757;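 active = fluorescence span over the dose series, or activity score, above about 33, limit read from the data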
s288c autofl DR: counter-screen for autofluorescence of TOR hits in yeast s288c; shares compounds with LAP4 TOR yeast; S. cerevisiae s288c parental, compound autofluorescence, flow cytometry, 3 h; fluorescence change (span) at 33 µM; 110 tested, under 10 active; AID 488829;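 active = fluorescence change span, or the activity score built from it, above 25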
TORC1 bypass: wildtype yeast growth loss with TORC1 bypass cells unaffected; S. cerevisiae BY4741 spot growth rating, 48-72 h; active compounds read low; growth rating (0-3) at 30 µM; 120 tested, under 10 active; shares compounds with LAP4 TOR yeast; AID 504456;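 active = growth rating at most 1 for wild type yeast while the TORC1 bypass strain still grows fully, rated 3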
The depositor's hits bear a star; i = inactive; x = no result shown; [ ] = another dose, or the depositor's remark. This is a sample that favours compounds with a hit; in the whole collection about 1.1% have one here.

SMILES | AGP1-GFP MLPCN | RPL19A TOR yeast | VLA-4 inh | LAP4 TOR yeast | MEP2-GFP yeast | CIT2 TOR yeast | s288c autofluor | others
N#C/C(=C\c1ccccn1)c1nc2ccccc2s1 | 166* | 166 | i | 634* | 752* | x | 33*
Oc1cc(-c2ccc(N3CCCCC3)nc2)cc2cccnc12 | 87 | 92 | 18 | 164* | 115 | 97 | 0.5 | LAP4-GFP pick2=117;MEP2-GFP pick2=119;RPL19A-GFP pick2=103;CIT2-GFP pick2=99;AGP1-GFP pick2=98
O=C(NCc1ccccc1)N1CCNCC1 | 103 | 104 | 7 | 92 | 106 | 105 | x
CCOC(=O)c1ccc(S(=O)(=O)NCCNCc2ccccc2)cc1 | 103 | 100 | -7 | 92 | 100 | 104 | x
CNC(=S)N/N=C/c1c(C)nn(-c2ccccc2)c1Cl | 93 | 95 | x | 123 | 106 | 87 | x
CC(=O)Oc1ccc(/C=c2\sc3ncnn3c2=O)cc1 | 85 | 102 | 11 | 153* | 91 | 99 | 0.5
CS(=O)(=O)N1N=C(c2ccccc2)CC1c1ccc2c(c1)OCO2 (centres undefined) | 125 | 126 | x | 243* | 305* | 243* | 83*
CN(C)/C=C/C(=O)c1ccc(Br)s1 | 98 | 110 | 2 | 102 | 111 | 107 | x
O=C(Nc1nc(-c2ccccn2)cs1)C1COc2ccccc2O1 (centres undefined) | 98 | 93 | -1 | 162* | 101 | 102 | 0.8 | LAP4-GFP pick2=136;MEP2-GFP pick2=113;RPL19A-GFP pick2=102;CIT2-GFP pick2=116;AGP1-GFP pick2=92;s288c autofl DR=3.5;TORC1 bypass=3
COc1ccc(C(C)=O)cc1COC(=O)c1cnc(Cl)c(Cl)c1 | 73 | 64 | 14 | 99 | 135 | 91 | x | LAP4-GFP pick2=114;MEP2-GFP pick2=126;RPL19A-GFP pick2=98;CIT2-GFP pick2=108;AGP1-GFP pick2=108
COc1ccc(-c2cc3cc(C(=O)O)ccn3c2C(=O)c2ccccc2)cc1 | 106 | 101 | -1 | 150* | 110 | 110 | 0
O=C(COc1c(Br)cc(Br)c2cccnc12)N1CCc2ccccc2C1 | 85 | 98 | -11 | 157* | 106 | 102 | 1
CCOC(=O)CS(=O)(=O)c1nc(-c2ccccc2)cc(C(F)(F)F)n1 | 115 | 88 | 37 | 180* | 131 | 84 | 0.41 | s288c autofl DR=0.16;TORC1 bypass=3
CCc1cc(C(=O)Nc2nc(-c3ccccn3)cs2)sc1C | 70 | 88 | -57 | 208* | 99 | 78 | 0.5 | LAP4-GFP pick2=156*;MEP2-GFP pick2=114;RPL19A-GFP pick2=103;CIT2-GFP pick2=111;AGP1-GFP pick2=91
Cc1ccsc1CN(C(=O)c1ccc([N+](=O)[O-])cc1)C1CCS(=O)(=O)C1 (centres undefined) | 101 | 108 | -7 | 86 | 110 | x | x
CC(C)c1cc(-c2cc(C(=O)NCc3ccccc3)on2)nc(NC2CCCC2)n1 | 80 | 94 | 12 | 156* | 92 | 78 | x | LAP4-GFP pick2=125;MEP2-GFP pick2=119;RPL19A-GFP pick2=98;CIT2-GFP pick2=110;AGP1-GFP pick2=100
O=[N+]([O-])c1cc(Cl)cc(/C=N\Nc2ccccn2)c1O | 46 | 52 | 18 | 147 | 122 | 74 | 2.7 | LAP4-GFP pick2=179*;MEP2-GFP pick2=192*;RPL19A-GFP pick2=82;CIT2-GFP pick2=165*;AGP1-GFP pick2=84
CC1Nc2ncnc(N3CCN(c4ccccc4)CC3)c2N(Cc2ccc(Br)cc2)C1=O (centres undefined) | 94 | 104 | 15 | 113 | 102 | 95 | x
Cc1cc(-c2cc(C(=O)Nc3ccccc3)on2)nc(NCC2CC2)n1 | 87 | 98 | -2 | 108 | 92 | 96 | x | LAP4-GFP pick2=102;MEP2-GFP pick2=121;RPL19A-GFP pick2=103;CIT2-GFP pick2=104;AGP1-GFP pick2=105
CCN(CC(=O)Nc1c(F)cccc1F)C(=O)CCc1nc2cc(S(=O)(=O)N(C)C)ccc2n1CC | 105 | 106 | 10 | 93 | 100 | 100 | x
Cc1ccc(CNC(=O)Cc2ccc(-c3ccccc3)cc2)cc1 | 101 | 100 | 4 | 102 | 105 | 97 | x
CC(Oc1ccc(Cl)cc1)C(=O)NNC(=S)NC(=O)c1ccco1 (centres undefined) | 102 | 88 | 2 | 242* | 101 | 112 | 0.91 | s288c autofl DR=0.52;TORC1 bypass=3
O=C1OC(N2C(=O)CC[C@H]2C(=O)Nc2ccc3c(c2)OCO3)c2ccccc21 (some centres undefined) | 107 | 103 | -6 | 101 | 107 | 108 | x
CS(=O)(=O)c1ccc2nc(NC(=O)c3ccc(Cn4cc(Br)cn4)o3)sc2c1 | 99 | 108 | 6 | 78 | 102 | x | x
Cc1ccc(N/N=C(\C#N)C(N)=S)c(C)c1 | 101 | 84 | -18 | 161* | 142 | 90 | 4.1 | LAP4-GFP pick2=166*;MEP2-GFP pick2=218*;RPL19A-GFP pick2=86;CIT2-GFP pick2=136;AGP1-GFP pick2=128
SMILES | AGP1-GFP MLPCN | RPL19A TOR yeast | VLA-4 inh | LAP4 TOR yeast | MEP2-GFP yeast | CIT2 TOR yeast | s288c autofluor | others
CC(C)Oc1ccccc1C1CC(=O)Nc2cc3c(cc21)OCCO3 (centres undefined) | 97 | 101 | 16 | 98 | 104 | 95 | x
O=C(O)/C=C/C(=O)c1ccc2c(c1)CCc1ccccc1-2 | 78 | 72 | 2 | 226* | 89 | 60 | 1.2 | LAP4-GFP pick2=129;MEP2-GFP pick2=165*;RPL19A-GFP pick2=69;CIT2-GFP pick2=87;AGP1-GFP pick2=77
COc1cc(/C=C2\C(=O)ON=C2c2ccccc2)cc(OC)c1OC | 75 | 78 | 1 | 143 | 90 | 76 | 0 | LAP4-GFP pick2=195*;MEP2-GFP pick2=120;RPL19A-GFP pick2=96;CIT2-GFP pick2=123;AGP1-GFP pick2=94
COC(CNC(=O)c1ccc2c3c(onc13)-c1ccccc1C2=O)OC | 66 | 72 | -96 | 230* | 91 | 90 | 5.3
CC(=O)Nc1ccc(-n2nnnc2SCC(=O)NC2CCCC2)cc1 | 100 | 102 | -2 | 88 | 98 | 107 | x
CCOC(=O)C1CCN(C2=NC(=O)/C(=C/c3ccc(Cl)cc3)S2)CC1 | 79 | 94 | 8 | 105 | 96 | 88 | x
COc1nc(NC2CCCCC2)nc(NC(C)(C)C)n1 | 99 | 95 | -1 | 106 | 86 | 93 | x
